Inconclusive results are not listed. Calls of active or inactive are those of the source. The call rests on the fitted dose curve.

The source of these data is PubChem BioAssay (NCATS).

This test in a line: qHTS for inhibitors of Rabies Virus screened against the NCATS CANVASS Library (AID 1347402). To be noted: Rabies virus infection cell assay; series mostly up to 45.9 µM.
`C=C1CCC2C(C)(C(=O)O)CCC(CC/C(C)=C/C(=O)NC(CCC(N)=O)C(=O)O)[C@@]2(C)C1` (some centres not stated): the molecule was called inactive.
The entry for `CCC(C)=C1OC(=O)[C@H](C)[C@H](O)[C@H](Cc2cccnc2)NC(=O)C(NC(=O)c2ncccc2O)C(C)OC1=O` (some centres not stated) is “inactive”; for `C[C@@]12CCC[C@@](C)(C(=O)OP(=O)(O)OC[C@H]3O[C@@H](n4cnc5c(N)ncnc54)[C@H](O)[C@@H]3O)[C@H]1C[C@@H](O)[C@@]13C[C@@H](CC[C@@H]21)[C@](C)(O)C3` it is “inactive”.
The entry for `COC1C(C)OC(OCC23C[C@@H]4[C@H](C)CC[C@H]4C4(C=O)CC2C=C(C(C)C)C34C(=O)O)[C@@H](O)[C@H]1O` (some centres not stated) is “inactive”; for `COc1cc2c(c(O)c1O)C(=O)c1c(coc1C)C2=O` it is “inactive”.
For `COC12OC1(C13OC1(OC)C(=O)c1cc4cc(C)oc(=O)c4c(O)c1C3O)C(O)c1c(cc3cc(C)oc(=O)c3c1O)C2=O` (configuration not stated), the outcome was inactive.
For `O=C1CC(c2ccc(O)cc2)Oc2ccccc21` (configuration not stated) the value was “inactive”; for `C/C=C1/CC[C@@H]2c3[nH]c4ccccc4c3CCN2C1`, “inactive”; for `C[C@@]1(CCC(=O)Nc2c(O)ccc(C(=O)O)c2O)C(=O)C=C[C@]23C[C@H]4C[C@H](O[C@@]4(C)C2)C31` (some centres not stated), “inactive”.
For `C[C@@H]1C(=O)[C@]23CC[C@H]1C[C@]21O[C@H]2C(C)(C)C=CC(=O)[C@@]23COC1=O` the value was “inactive”.
For `C[n+]1cc2cc(C(N)=O)[nH]c3c(=N)c(Cl)c(N)c1c23` the value was “inactive”; for `C=C1C[C@@]23C=CC(=O)[C@@](C)(CCC(=O)Nc4c(O)ccc(C(=O)O)c4O)C2C[C@@H]1CC3` (some centres not stated), “inactive”.
